Here are results for 28 molecules from PubChem BioAssay.

The target in the assay is Focal adhesion kinase 1 (Homo sapiens) (UniProt Q05397). The experiment in a line: PTK2 protein binding on printed compound slides – biochemical, small-molecule microarray, 635/667 nm fluorescence, BSA, DTT, primary screen (AID 1130).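 Also: composite of spot emission at 667 nm and signal to noise over triplicate slides.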 The conditions noted are these: 635 nm fluorescence, higher = more signal.
Focal adhesion kinase 1 (Homo sapiens), sequence (Q05397 whole entry, looked up): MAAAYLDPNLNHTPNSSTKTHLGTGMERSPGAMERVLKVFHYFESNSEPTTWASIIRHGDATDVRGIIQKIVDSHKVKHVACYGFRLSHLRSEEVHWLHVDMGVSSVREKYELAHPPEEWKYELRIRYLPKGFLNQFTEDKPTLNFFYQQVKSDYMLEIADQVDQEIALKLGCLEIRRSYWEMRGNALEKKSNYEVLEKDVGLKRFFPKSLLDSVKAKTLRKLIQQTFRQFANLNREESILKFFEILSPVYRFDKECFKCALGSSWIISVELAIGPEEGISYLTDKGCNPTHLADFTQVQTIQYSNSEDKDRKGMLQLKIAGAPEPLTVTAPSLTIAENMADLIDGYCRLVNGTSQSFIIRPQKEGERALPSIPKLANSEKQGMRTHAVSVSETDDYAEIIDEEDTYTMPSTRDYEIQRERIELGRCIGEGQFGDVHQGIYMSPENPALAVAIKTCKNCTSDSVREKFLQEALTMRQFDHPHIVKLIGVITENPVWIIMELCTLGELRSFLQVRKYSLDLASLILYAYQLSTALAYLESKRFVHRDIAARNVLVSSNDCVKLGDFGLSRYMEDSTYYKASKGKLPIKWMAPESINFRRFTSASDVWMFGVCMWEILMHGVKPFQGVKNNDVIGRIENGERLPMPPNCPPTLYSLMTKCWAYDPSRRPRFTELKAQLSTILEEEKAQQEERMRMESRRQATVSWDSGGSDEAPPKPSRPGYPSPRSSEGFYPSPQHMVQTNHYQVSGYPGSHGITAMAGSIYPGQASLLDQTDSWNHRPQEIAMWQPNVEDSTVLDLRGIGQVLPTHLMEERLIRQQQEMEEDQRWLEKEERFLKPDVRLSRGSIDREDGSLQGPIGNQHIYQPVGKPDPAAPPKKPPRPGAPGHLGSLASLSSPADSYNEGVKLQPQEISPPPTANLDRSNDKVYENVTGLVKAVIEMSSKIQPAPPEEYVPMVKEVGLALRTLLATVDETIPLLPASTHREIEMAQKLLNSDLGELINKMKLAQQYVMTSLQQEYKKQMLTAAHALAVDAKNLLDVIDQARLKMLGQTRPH
Turning to `CC(C)NC(=O)[C@@H]1c2ccccc2C(=O)N(Cc2cc(C(F)(F)F)cc(C(F)(F)F)c2)[C@H]1c1ccc(CO)cc1`, the composite z-score amounted to 0.528.

As for `O=C(CS)NCCCCCNC(=O)[C@@H]1C[C@@H]2C(=O)N3CCC[C@H]3C(=O)N2[C@@H]1c1ccc(O)cc1`, the composite z-score worked out at 0.0999. `CCCCC=C[C@@H](NC(=O)CCc1ccccc1)c1ccccc1` registered a composite z-score of 0.507. Under `COCCOC(=O)N1C(=O)[C@@]2(c3cc(C#Cc4ccc(OC)cc4)ccc31)[C@H](C(=O)N1CCc3cc(OC)c(OC)cc3C1)[C@H]1C(=O)O[C@H](c3ccccc3)[C@H](c3ccccc3)N1[C@@H]2c1ccc(OCCO)cc1` stands 0.5; under `OCc1ccc(-c2cc[n+](Cc3cccc(OC(F)(F)F)c3)cc2)cc1`, 0.0665; under `O=C(Nc1cc(Br)ccc1C(=O)NCc1cccc(O)c1)c1ccccc1`, 0.243. Under `COC(=O)c1ccc(OC)c(/C=C\CC(CCc2ccccc2)OC(C)=O)c1` (stereo not drawn) stands 0.377; under `O=C1C[C@@](C(=O)O)(c2ccc([N+](=O)[O-])cc2)[C@@H](c2ccc(CO)cc2)N1CC12CC3CC(CC(C3)C1)C2`, 0.486. Under `CO[C@H]1O[C@H](CO)[C@@H](OC(=O)Nc2cccc(F)c2)[C@H](OC(=O)Nc2ccc3c(c2)OCO3)[C@H]1OC(=O)Nc1ccc2c(c1)OCO2` stands 0.807; under `COc1ccc([Si](C)(C)[C@H]2[C@H](CCO)O[C@@]3(C(=O)N(Cc4cccc(N5CCOC5=O)c4)c4ccccc43)[C@@H]2C)cc1`, 0.413. In turn, `COC(=O)C(CC#Cc1ccc2c(c1)[C@]1(C(=O)N2)[C@H](c2ccccc2OCCO)N2[C@H](c3ccccc3)[C@H](c3ccccc3)OC(=O)[C@H]2[C@@H]1C(=O)Nc1nc2ccccc2s1)C(=O)OC` showed a composite z-score of 0.607. Under `CCOC(=O)C[C@H]1[C@H](OC(=O)Cc2ccc3c(c2)OCO3)[C@@H](NC(=O)c2ccccc2)c2cc(OCCCO)ccc2N1C(=O)c1ccc2ccccc2n1` stands -0.0584; under `Cc1ccc(S[C@]2(C(=O)NCc3ccccc3)CC(=O)N(C3Cc4ccccc4C3)[C@@H]2c2ccc(CO)cc2I)cc1`, -0.17; under `CC(C)C(CO)N1C(=O)[C@@H]2[C@H]3C(=O)OCC=C[C@H]3OC23C=CCN(CCN2CCOCC2)C(=O)[C@@H]13` (stereo partly drawn), -0.403. Under `C=CCOC(=O)[C@@H]1[C@H]2C(=O)O[C@H](c3ccccc3)[C@H](c3ccccc3)N2[C@H](c2ccc(OCCOC(=O)[C@H]3C[C@H]4C(=O)N[C@@H](Cc5ccccc5)C(=O)N4[C@H]3c3cccc(OCCO)c3)cc2)[C@@]12C(=O)Nc1ccc(I)cc12` stands 0.819; under `CCOC(=O)C[C@H]1[C@H](OC(=O)c2ccccc2-c2ccccc2)[C@@H](NC(=O)c2ccccc2)c2cc(OCCCO)ccc2N1C(=O)Cc1ccc(OC)cc1`, 0.0427. Under `NCCCCCCNC(=O)[C@H]1C[C@H]2C(=O)N3CCC[C@H]3C(=O)N2[C@H]1c1ccc(O)cc1` stands 1.1; under `COC(=O)[C@@]1(Cc2ccc(F)cc2)[C@H]2c3cc(C(=O)N4CCCC4)n(Cc4ccccc4)c3C[C@H]2CN1C(=O)c1ccccc1`, 1.08. `COC(=O)[C@@]1(Cc2ccccc2)[C@H]2c3cc(C(=O)N(C)C)n(Cc4ccccn4)c3C[C@H]2CN1C(=O)c1ccccc1` returned a composite z-score of 1.56.

On to `O=C1c2ccccc2[C@](Cc2ccccc2I)(C(=O)NCC(F)(F)F)[C@H](c2ccc(CO)cc2)N1Cc1ccccc1`, for which the composite z-score worked out at 0.77. The value for `O=C1NC(=O)C2C1C=CC(C(O)c1ccc3c(c1)OCO3)N2Nc1ccc(Cl)cc1Cl` (stereo not drawn) was 0.822; that for `COCCOC(=O)N1C(=O)[C@@]2(c3cc(C#CCCO)ccc31)[C@H](c1ccc(OCCO)cc1)N1[C@H](c3ccccc3)[C@H](c3ccccc3)OC(=O)[C@H]1[C@@H]2C(=O)N1CCc2cc(OC)c(OC)cc2C1` was 0.81; that for `CC(C)c1ccc(NN2C(C(O)c3cccs3)C=CC3C(=O)N(c4ccccc4)C(=O)C32)cc1` (stereo not drawn) was 0.814. The value for `C#CCNS(=O)(=O)N(C)C` was 0.17; that for `C=CC[C@]1(C(=O)N(C)C)N=C(c2ccc(OCCCO)cc2)O[C@H]1c1ccccc1` was 1.04.

`C[C@@H]1ON(c2ccccc2)[C@H](c2ccccc2)[C@H]1C(=O)N1C(=O)OC[C@H]1Cc1ccccc1` yielded a composite z-score of 0.507.

As to `COc1ccc([Si](C)(C)[C@H]2[C@H](CC(=O)N3CCC[C@H]3CO)O[C@@]3(C(=O)N(Cc4ccc(N5C(=O)c6cccc7cccc5c67)cc4)c4ccccc43)[C@@H]2C)cc1`, the composite z-score was 1.18. Under `COCC1=C([C@H](O)CCc2ccccc2)[C@H](CO)[C@@H]2C(=O)N(C)C(=O)[C@@H]2C1` stands 0.0647.
